For two compounds, inhibition results are on record in ChEMBL document CHEMBL1961873, “Compounds: GSK PKIS; Assays: Nanosyn kinase panel” (2012).

Assay [1] deals with T1, Inhibitor of nuclear factor kappa-B kinase subunit epsilon (Homo sapiens) (UniProt Q14164).
T1 sequence (whole entry): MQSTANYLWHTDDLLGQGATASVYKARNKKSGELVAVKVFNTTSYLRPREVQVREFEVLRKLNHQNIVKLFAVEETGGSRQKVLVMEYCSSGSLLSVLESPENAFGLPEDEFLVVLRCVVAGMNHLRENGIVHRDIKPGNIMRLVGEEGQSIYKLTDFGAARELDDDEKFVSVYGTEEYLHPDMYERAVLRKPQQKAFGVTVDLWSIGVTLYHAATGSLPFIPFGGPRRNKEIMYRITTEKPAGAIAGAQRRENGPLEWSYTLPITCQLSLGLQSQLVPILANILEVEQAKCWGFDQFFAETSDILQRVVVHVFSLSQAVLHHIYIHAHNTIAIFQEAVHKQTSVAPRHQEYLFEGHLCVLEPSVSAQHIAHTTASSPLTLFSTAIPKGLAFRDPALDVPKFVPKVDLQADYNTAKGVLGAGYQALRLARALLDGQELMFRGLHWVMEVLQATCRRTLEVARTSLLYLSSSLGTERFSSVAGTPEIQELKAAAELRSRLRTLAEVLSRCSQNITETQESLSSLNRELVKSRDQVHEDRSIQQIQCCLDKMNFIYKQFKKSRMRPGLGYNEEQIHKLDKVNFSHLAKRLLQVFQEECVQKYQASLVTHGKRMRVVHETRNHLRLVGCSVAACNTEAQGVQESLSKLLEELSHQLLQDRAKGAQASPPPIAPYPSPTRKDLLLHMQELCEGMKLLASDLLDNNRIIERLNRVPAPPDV
Conditions: at 1 µM.

Assay [2] deals with T2, Serine/threonine-protein kinase Nek1 (Homo sapiens) (UniProt Q96PY6).
T2 sequence (whole entry): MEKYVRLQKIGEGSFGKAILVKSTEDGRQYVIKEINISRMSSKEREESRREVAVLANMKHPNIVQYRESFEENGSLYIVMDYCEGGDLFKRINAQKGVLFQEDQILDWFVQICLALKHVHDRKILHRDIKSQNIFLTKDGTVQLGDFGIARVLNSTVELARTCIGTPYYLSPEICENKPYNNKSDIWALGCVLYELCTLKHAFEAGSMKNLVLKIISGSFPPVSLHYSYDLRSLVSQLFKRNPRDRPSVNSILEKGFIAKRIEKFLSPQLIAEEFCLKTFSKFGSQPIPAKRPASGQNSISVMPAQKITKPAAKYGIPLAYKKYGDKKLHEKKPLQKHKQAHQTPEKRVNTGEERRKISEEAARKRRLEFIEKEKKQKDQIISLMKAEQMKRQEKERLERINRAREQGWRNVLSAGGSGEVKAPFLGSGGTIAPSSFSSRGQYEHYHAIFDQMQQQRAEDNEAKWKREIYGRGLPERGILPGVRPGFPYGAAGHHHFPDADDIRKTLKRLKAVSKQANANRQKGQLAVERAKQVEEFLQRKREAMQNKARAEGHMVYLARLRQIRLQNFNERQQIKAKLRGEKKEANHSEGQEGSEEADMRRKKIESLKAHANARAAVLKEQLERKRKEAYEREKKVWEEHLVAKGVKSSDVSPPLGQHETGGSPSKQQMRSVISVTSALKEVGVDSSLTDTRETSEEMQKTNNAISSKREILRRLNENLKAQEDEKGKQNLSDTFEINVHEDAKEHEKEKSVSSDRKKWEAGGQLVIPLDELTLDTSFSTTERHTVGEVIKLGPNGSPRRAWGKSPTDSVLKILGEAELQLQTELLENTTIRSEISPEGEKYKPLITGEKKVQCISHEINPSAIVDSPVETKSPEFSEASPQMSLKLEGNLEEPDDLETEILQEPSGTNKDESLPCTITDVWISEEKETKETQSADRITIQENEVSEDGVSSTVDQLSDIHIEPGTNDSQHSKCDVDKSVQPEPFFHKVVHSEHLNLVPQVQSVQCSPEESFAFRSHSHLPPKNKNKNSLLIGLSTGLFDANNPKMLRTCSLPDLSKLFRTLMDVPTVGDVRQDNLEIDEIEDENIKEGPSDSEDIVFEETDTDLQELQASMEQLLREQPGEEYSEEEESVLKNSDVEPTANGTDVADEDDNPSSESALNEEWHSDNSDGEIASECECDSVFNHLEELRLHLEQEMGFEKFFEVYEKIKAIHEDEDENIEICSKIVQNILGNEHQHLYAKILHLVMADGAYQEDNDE
To be noted: at 0.1 µM.

For assay [3], the target named is T2, Serine/threonine-protein kinase Nek1 (Homo sapiens). To be noted: at 1 µM.
The target in assay [4] is T3, Serine/threonine-protein kinase Nek2 (Homo sapiens) (UniProt P51955).
T3 sequence (whole entry): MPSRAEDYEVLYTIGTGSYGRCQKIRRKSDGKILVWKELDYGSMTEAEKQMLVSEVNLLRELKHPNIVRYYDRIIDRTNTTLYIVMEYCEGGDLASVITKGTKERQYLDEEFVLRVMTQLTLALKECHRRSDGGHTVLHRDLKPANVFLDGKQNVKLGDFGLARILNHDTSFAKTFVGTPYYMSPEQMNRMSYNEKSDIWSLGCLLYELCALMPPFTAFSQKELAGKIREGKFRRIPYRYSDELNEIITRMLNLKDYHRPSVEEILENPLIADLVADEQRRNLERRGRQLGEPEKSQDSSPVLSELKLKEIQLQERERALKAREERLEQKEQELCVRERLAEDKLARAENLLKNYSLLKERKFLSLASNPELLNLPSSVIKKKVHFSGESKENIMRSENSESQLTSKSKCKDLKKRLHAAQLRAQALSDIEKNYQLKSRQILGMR
Conditions: at 0.1 µM.

The target in assay [5] is T3, Serine/threonine-protein kinase Nek2 (Homo sapiens). Conditions: at 1 µM.
The target in assay [6] is Serine/threonine-protein kinase Nek6 (Homo sapiens) (UniProt Q9HC98). Conditions: at 0.1 µM.
Assay [7] shares this target. Conditions: at 1 µM.
Assay [8] addresses Serine/threonine-protein kinase Nek7 (Homo sapiens) (UniProt Q8TDX7). To be noted: at 0.1 µM.
Assay [9] has the same target. To be noted: at 1 µM.
The target in assay [10] is T4, Serine/threonine-protein kinase Nek9 (Homo sapiens) (UniProt Q8TD19).
T4 sequence (whole entry): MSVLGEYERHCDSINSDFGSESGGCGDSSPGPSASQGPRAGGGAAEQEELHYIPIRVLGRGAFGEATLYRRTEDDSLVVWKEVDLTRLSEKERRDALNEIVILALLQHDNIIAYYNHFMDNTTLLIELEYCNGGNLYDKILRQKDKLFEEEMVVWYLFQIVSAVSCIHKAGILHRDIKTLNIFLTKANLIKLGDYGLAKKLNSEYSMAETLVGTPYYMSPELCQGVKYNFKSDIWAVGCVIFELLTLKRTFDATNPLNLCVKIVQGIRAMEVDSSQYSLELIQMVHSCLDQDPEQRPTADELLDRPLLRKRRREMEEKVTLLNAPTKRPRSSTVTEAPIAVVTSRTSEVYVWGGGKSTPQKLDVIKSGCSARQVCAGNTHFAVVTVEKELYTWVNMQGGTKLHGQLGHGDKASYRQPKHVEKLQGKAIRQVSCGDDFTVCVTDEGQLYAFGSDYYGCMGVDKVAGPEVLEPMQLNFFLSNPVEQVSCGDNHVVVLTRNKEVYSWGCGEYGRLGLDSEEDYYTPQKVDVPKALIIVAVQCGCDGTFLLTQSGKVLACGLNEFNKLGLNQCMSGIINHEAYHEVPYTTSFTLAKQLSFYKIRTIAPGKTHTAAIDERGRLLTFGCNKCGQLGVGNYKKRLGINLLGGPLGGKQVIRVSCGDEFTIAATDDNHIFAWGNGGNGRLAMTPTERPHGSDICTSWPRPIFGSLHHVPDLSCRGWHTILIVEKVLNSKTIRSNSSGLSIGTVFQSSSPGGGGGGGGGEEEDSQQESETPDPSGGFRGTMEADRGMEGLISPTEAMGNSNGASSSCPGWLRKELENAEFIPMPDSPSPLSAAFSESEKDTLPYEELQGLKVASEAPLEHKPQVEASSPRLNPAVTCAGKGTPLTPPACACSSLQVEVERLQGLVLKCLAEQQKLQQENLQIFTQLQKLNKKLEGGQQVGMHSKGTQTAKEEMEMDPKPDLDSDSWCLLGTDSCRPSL
To be noted: at 0.1 µM.

Assay [11] deals with T4, Serine/threonine-protein kinase Nek9 (Homo sapiens). To be noted: at 1 µM.
The target of assay [12] is Serine/threonine-protein kinase PLK1 (Homo sapiens) (UniProt P53350). To be noted: at 0.1 µM.
Assay [13] shares this target. To be noted: at 1 µM.
The target in assay [14] is T5, Dual specificity protein kinase TTK (Homo sapiens) (UniProt P33981).
T5 sequence (whole entry): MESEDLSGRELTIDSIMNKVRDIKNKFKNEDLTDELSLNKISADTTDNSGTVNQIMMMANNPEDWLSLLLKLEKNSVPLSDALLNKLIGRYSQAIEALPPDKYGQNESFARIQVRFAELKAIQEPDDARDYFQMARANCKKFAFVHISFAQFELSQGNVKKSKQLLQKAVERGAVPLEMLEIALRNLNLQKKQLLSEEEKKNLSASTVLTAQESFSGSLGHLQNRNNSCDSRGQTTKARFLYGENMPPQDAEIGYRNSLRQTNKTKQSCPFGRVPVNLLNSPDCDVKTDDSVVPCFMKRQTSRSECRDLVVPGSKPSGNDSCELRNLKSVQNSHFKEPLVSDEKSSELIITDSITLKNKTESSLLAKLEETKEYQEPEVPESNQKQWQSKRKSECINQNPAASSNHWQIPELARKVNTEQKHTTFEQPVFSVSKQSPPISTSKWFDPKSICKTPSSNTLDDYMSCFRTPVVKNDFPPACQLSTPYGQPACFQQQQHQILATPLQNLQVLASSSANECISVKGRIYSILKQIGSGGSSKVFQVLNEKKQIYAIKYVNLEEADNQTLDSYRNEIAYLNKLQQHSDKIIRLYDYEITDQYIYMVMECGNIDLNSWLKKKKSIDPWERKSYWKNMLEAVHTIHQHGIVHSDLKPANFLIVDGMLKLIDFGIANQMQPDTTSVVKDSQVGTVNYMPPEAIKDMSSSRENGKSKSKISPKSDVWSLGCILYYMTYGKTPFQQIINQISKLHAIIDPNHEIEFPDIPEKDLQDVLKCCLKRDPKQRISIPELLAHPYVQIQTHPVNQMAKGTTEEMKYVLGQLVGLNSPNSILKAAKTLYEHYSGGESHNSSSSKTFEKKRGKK
Conditions: at 0.1 µM.

Assay [15] deals with T6, Receptor-type tyrosine-protein kinase FLT3 (Homo sapiens), P36888 [D835Y].
T6 sequence (whole entry): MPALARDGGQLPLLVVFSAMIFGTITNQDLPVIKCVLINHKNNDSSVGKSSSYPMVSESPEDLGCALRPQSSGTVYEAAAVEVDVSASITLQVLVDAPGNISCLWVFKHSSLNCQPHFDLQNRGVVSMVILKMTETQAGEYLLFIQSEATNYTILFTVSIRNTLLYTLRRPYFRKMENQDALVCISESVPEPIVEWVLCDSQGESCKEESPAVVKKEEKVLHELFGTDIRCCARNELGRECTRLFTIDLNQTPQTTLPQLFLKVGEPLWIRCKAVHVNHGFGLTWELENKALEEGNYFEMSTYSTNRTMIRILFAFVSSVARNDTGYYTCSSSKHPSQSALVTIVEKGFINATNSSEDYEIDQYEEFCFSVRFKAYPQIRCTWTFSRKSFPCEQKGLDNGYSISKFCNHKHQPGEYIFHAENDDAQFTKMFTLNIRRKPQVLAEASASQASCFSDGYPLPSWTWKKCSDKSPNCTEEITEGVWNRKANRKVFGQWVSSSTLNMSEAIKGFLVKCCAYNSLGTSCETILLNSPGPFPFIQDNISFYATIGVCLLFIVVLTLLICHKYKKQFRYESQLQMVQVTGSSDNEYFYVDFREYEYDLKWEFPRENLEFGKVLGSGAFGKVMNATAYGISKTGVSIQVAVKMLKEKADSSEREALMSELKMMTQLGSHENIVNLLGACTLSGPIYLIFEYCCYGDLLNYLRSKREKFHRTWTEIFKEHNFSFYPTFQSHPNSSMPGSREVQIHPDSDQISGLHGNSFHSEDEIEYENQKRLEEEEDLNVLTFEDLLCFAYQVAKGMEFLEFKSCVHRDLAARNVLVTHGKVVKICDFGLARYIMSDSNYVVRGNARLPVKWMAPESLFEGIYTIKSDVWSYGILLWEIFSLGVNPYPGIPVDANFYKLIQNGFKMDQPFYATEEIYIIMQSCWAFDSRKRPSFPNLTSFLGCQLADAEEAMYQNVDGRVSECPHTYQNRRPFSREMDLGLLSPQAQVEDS
To be noted: at 1 µM.

For assay [16], the target named is Vascular endothelial growth factor receptor 3 (Homo sapiens) (UniProt P35916). To be noted: at 0.1 µM.
Assay [17] shares this target. Conditions: at 1 µM.
The target in assay [18] is Macrophage colony-stimulating factor 1 receptor (Homo sapiens) (UniProt P07333). Conditions: at 0.1 µM.
Assay [19] shares this target. Conditions: at 1 µM.
In assay [20] the target is Tyrosine-protein kinase Fyn (Homo sapiens) (UniProt P06241). Conditions: at 0.1 µM.
Sequence of Tyrosine-protein kinase Fyn (Homo sapiens) (P06241 2-537 limits assumed): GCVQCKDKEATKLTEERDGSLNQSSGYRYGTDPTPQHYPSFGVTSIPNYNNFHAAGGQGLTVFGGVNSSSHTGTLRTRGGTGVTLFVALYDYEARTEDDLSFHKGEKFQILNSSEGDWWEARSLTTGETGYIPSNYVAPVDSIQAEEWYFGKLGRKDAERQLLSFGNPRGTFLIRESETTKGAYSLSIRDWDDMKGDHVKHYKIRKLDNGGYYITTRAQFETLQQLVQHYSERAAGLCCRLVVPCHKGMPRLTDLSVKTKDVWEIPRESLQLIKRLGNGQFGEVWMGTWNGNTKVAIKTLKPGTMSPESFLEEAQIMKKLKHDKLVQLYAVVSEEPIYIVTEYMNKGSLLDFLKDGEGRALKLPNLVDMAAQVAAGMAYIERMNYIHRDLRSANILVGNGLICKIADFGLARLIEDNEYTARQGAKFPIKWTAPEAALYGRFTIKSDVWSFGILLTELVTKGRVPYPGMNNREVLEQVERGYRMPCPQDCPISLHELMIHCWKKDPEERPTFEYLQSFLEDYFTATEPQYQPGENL

Sequence of Macrophage colony-stimulating factor 1 receptor (Homo sapiens) (P07333 whole entry): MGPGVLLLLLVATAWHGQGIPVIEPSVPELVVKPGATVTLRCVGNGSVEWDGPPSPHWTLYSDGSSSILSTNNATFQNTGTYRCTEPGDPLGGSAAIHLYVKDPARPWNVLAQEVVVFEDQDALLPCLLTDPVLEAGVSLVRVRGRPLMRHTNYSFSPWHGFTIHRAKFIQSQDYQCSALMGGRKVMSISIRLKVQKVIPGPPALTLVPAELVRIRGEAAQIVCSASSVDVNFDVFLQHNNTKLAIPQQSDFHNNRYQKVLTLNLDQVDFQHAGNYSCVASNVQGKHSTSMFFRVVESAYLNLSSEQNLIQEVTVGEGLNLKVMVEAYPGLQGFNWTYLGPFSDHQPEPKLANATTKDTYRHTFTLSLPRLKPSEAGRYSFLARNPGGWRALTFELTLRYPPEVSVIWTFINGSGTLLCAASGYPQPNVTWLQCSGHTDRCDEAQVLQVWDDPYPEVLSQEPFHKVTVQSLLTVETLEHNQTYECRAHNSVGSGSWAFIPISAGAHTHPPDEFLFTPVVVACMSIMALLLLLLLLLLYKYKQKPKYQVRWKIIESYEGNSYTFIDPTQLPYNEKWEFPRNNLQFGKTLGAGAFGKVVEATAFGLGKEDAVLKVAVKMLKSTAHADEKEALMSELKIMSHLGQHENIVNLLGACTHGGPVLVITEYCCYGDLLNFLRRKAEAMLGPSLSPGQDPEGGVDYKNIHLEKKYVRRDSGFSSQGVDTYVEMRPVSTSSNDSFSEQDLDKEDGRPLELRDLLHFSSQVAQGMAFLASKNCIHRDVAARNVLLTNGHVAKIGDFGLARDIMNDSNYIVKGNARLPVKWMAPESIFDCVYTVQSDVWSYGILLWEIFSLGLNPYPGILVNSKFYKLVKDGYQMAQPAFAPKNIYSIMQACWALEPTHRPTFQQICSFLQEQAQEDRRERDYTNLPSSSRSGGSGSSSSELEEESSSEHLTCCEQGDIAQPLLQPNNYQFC
Sequence of Serine/threonine-protein kinase Nek6 (Homo sapiens) (Q9HC98 whole entry): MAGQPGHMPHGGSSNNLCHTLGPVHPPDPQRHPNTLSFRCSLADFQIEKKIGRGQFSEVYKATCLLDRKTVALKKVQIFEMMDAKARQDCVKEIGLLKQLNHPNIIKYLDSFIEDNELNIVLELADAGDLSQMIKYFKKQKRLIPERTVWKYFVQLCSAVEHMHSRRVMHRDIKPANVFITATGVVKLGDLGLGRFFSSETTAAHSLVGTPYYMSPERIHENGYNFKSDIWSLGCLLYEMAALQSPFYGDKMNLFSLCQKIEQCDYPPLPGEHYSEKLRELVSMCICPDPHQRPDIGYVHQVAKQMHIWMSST
Sequence of Vascular endothelial growth factor receptor 3 (Homo sapiens) (P35916 whole entry): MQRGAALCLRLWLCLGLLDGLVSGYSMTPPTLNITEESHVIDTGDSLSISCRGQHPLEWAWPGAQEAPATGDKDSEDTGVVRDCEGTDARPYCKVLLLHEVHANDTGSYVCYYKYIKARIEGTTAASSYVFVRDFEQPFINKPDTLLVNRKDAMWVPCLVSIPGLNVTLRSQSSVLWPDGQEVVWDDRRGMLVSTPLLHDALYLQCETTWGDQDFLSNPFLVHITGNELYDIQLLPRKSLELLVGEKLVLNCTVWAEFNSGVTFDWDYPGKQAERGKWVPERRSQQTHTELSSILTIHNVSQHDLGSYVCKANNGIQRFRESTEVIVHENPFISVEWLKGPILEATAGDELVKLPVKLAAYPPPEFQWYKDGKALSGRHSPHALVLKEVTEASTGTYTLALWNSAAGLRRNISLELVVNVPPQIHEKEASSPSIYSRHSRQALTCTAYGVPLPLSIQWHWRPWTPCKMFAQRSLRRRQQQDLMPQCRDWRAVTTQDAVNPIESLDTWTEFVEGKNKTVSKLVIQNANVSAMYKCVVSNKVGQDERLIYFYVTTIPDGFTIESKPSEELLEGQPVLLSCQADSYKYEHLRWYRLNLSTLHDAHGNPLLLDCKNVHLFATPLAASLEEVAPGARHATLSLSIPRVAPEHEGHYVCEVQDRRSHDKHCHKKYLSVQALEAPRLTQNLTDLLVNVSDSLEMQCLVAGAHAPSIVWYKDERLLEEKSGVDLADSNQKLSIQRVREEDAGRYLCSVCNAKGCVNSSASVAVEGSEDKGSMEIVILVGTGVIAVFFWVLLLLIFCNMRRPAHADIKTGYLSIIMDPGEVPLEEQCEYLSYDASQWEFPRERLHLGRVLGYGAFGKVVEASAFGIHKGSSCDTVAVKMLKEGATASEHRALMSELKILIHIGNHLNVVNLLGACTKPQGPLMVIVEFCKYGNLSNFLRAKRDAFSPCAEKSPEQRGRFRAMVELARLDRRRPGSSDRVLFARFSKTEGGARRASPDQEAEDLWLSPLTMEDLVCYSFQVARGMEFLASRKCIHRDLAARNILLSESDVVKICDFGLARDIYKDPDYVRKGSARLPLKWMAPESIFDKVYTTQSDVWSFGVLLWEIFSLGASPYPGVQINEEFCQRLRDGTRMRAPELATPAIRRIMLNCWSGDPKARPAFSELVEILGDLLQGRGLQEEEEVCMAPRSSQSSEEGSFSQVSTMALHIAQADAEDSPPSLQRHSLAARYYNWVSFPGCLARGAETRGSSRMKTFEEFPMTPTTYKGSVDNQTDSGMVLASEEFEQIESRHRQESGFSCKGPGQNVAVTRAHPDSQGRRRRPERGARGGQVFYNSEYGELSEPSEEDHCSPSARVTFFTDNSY
Sequence of Serine/threonine-protein kinase PLK1 (Homo sapiens) (P53350 whole entry): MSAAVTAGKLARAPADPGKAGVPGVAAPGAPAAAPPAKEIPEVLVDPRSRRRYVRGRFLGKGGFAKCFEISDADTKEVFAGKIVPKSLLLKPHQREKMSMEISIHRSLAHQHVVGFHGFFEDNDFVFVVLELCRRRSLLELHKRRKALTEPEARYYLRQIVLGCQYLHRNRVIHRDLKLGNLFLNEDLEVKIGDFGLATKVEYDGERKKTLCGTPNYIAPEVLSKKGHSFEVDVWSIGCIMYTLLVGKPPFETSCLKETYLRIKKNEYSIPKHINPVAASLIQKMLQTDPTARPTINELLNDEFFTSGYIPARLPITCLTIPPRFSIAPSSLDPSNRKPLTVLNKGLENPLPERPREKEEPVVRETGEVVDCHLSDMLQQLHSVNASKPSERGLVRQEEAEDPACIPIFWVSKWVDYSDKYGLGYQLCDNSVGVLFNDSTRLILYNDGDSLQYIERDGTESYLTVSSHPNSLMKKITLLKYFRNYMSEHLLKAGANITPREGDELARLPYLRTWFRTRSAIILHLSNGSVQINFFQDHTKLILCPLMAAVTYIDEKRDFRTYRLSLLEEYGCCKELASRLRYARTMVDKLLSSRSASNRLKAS
Sequence of Serine/threonine-protein kinase Nek7 (Homo sapiens) (Q8TDX7 whole entry, looked up): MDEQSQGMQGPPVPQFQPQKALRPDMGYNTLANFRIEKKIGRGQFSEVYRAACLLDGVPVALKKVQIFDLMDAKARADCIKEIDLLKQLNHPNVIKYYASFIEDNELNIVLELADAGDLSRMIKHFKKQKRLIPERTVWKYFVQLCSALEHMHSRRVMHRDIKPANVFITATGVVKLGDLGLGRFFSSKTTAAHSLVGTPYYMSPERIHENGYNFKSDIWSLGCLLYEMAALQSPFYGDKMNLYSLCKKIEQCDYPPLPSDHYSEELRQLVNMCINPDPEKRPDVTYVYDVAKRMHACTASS

As usually defined, the inhibition is the drop in the measured response relative to a control, in per cent. With `O=C(O[C@H]1CN[C@H](C#Cc2cc3ncnc(Nc4ccc5c(cnn5Cc5ccccc5)c4)c3s2)C1)N1CCOCC1`, the inhibition was 2.35% in assay [1]; 1.14% in assay [2]; -0.05% in assay [3]; 0.17% in assay [4]; 0.04% in assay [5]; -0.55% in assay [6]. The inhibition was 1.2% in assay [7]; -1.22% in assay [8]; 1.45% in [9]; -1.71% in assay [10]; -0.45% in [11]; -1.27% in assay [12]. For the same compound, the inhibition was 1.79% in [13]; 5.51% in assay [14]; 2.81% in [15]; 1.1% in [16]; 1.5% in assay [17]; -6.02% in assay [18]. Also, the inhibition in [19] was determined as 4.04%; in assay [20], 1.79%.

As for `CCS(=O)(=O)c1ccc(OC)c(Nc2ncc(-c3cccc(F)c3)o2)c1`, the inhibition in [1] was 8.87%; in [2], 4.05%; in assay [3], 5.27%; in assay [4], 6.14%; in assay [5] it was 7.08%; in assay [6], -1.8%. For the same compound, the inhibition stood at 1.24% in assay [7]; 4.07% in [8]; 0.27% in assay [9]; 7.49% in assay [10]; 16.1% in assay [11]; 7.8% in [12]. In addition, the inhibition was 9.98% in assay [13]; 10.5% in [14]; 60.3% in assay [15]; 36.4% in assay [16]; 86.8% in [17]; 33.7% in assay [18]. For the same compound, the inhibition in [19] amounted to 66.7%; in assay [20], 30.1%.
